Assay outcomes as filed in PubChem.
cardiac RTF act: increases calcium sensitivity of human cardiac regulated thin filaments; hit rate 0.24% among 340,000; P19429+P45379; activation, % at 7.2 µM; IANBD-labeled TnC RTF fluorescence at EC20 calcium; 0% EC20 calcium, 100% full calcium;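 active = activation above the mean over all tested compounds plus 3 SD, cut at about 30% in these data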;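 also: rise in fluorescence read as greater calcium sensitivity of cardiac thin filaments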
IDE cell inh: inhibitors of human insulin-degrading enzyme in cells; P14735; hit rate 0.41% among 320,000; inhibition, % at 5.59 µM; HEK cells, FAbetaB cleavage, fluorescence polarization;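 active = percent inhibition above the average of all tested compounds plus 3 SD, set per screening campaign, cut at about 16% in these data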;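 also: IDE supplied by intact live HEK cells; FP after avidin binding of uncleaved biotin substrate so inhibition keeps polarization high; 0% = DMSO wells and 100% = 60 µM reference IDE inhibitor Ii1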
IDE act: IDE (human) activation, cell-based. activation, % at 5.96 µM. HEK cells, FAbeta-B cleavage, fluorescence polarization; 0% vehicle, 100% cell-free pure enzyme wells. P14735. hit rate 0.073% among 340,000;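 active = activation above the mean of all tested compounds plus 3 SD, set per screening campaign, cut at about 17% in these data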
Cardiac RTF inh: cardiac RTF calcium desensitization; IANBD-labeled cardiac RTF, Ca2+ fluorescence; inhibition, % at 7.15 µM; hit rate 0.12% among 340,000; AID 493244;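 active = inhibition above the mean inhibition of all tested compounds plus 3 SD, cut at about 17% in these data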;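 also: assay run at fixed EC70 calcium of 1.6 mM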
C-LANA FP: KSHV C-LANA DNA binding inhibition; MBP-C-LANA/FAM-LBS DNA binding, fluorescence polarization; inhibition, % at 9 µM; hit rate 0.078% among 340,000; AID 504423;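 active = highest replicate inhibition at or above 60% at 9 µM, even if other replicates fall short; inactive = all replicates below 60% inhibition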;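 also: 0% = neutral control wells and 100% = 4 µM acridine orange control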
Keap1-Nrf2 PPI: inhibitors of human Keap1-Nrf2 protein-protein interaction; Keap1 Kelch-Nrf2 peptide fluorescence polarization, 1536-well; hit rate 0.15% among 340,000; inhibition, % at 9.4 µM; AID 504523; in the data active = inhibition above about 12%;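 also: human Keap1 Kelch domain with fluorescein labeled Nrf2 9mer peptide probe; 0% = neutral control wells and 100% = peptide positive control; higher means more block of Keap1 binding to Nrf2 peptide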
Starred values were filed as active, the others as inactive. Sampled rows, rich in hits. Any-hit rate of the full collection: about 0.81%.

For COc1cccc2cc(-c3ccnc(=S)[nH]3)oc12 the results were IDE cell inh 39*.
Screening CC(=O)N1CCc2cc(S(=O)(=O)NCCC(=O)N3CCN(Cc4ccccc4)CC3)ccc21 returned cardiac RTF act 1, IDE cell inh 0, IDE act 19*, Cardiac RTF inh -4, C-LANA FP -1 and Keap1-Nrf2 PPI -5.
`CC[C@@H]1C/C=C\Cc2ccccc2[C@@H](C(=O)C[C@@H](O)CC(C)=O)OC1=O` gave cardiac RTF act -3, IDE cell inh 1, IDE act 8, Cardiac RTF inh -6, C-LANA FP -3 and Keap1-Nrf2 PPI -1.
Cn1c(-c2ccc(C=O)s2)nc2c3ccccc3c3ccccc3c21 was read as cardiac RTF act 81*, IDE cell inh 3, IDE act -5, Cardiac RTF inh -14, C-LANA FP 16 and Keap1-Nrf2 PPI -3.
CCCCC(=O)N/N=C/c1ccc(-c2ccc([N+](=O)[O-])cc2)o1 was read as cardiac RTF act 0, IDE cell inh 5, IDE act 2, Cardiac RTF inh 4, C-LANA FP 2 and Keap1-Nrf2 PPI -3.
For CN1/C(=C\C=N\O)C(C)(C)c2ccccc21 the results were cardiac RTF act -3, IDE cell inh -3, IDE act 5, Cardiac RTF inh -19, C-LANA FP 1 and Keap1-Nrf2 PPI -8.
Screening Cc1ccc(C)c(S(=O)(=O)N2CCN(C(=O)C3CC3C)CC2)c1 (stereo not drawn) returned cardiac RTF act 3, IDE cell inh -2, IDE act -6, Cardiac RTF inh -7, C-LANA FP 1 and Keap1-Nrf2 PPI 1.
Screening O=C(/C=C/c1cccc(Cl)c1)OCc1cn2cc(Cl)ccc2n1 returned cardiac RTF act 1, IDE cell inh 6, IDE act 3, Cardiac RTF inh -4, C-LANA FP 0 and Keap1-Nrf2 PPI 2.
O=C(CSc1nc(N2CCOCC2)nc(N2CCOCC2)n1)Nc1ccc([N+](=O)[O-])cc1 was read as cardiac RTF act 1, IDE cell inh -14, IDE act 23*, Cardiac RTF inh -5, C-LANA FP 1 and Keap1-Nrf2 PPI -2.
Screening O=C(O)C1Nc2c(C(=O)N3CCOCC3)cccc2C2C=CCC12 (stereo not drawn) returned cardiac RTF act -10, IDE cell inh -1, IDE act 1, Cardiac RTF inh 13, C-LANA FP 72* and Keap1-Nrf2 PPI 0.
Screening COC1=C/C(=C/c2c(N)n3nc(CC(=O)N4CCCCC4)sc3nc2=O)C=CC1=O returned cardiac RTF act 10, IDE cell inh 12, IDE act -46, Cardiac RTF inh -8, C-LANA FP 0 and Keap1-Nrf2 PPI -7.
`CCN(CC)c1nc2ccccc2nc1C(C#N)C(=O)NCCc1ccccc1` (stereo not drawn) gave cardiac RTF act 66*, IDE cell inh -5, IDE act 1, Cardiac RTF inh -27, C-LANA FP 2 and Keap1-Nrf2 PPI -1.
Screening CCOC(=O)C(C(=O)OCC)c1cc(Br)c2noc3c2c1C(=O)c1ccccc1-3 returned cardiac RTF act 96*, IDE cell inh 3, IDE act -17, Cardiac RTF inh -145, C-LANA FP 8 and Keap1-Nrf2 PPI 3.
Screening CCCn1c(N/N=C\C=C\c2ccccc2)nc2c1c(=O)[nH]c(=O)n2C returned cardiac RTF act 0, IDE cell inh 16*, IDE act -2, Cardiac RTF inh 4, C-LANA FP -1 and Keap1-Nrf2 PPI 1.
COc1ccc(N=Cc2c(O)c3ccccc3n2C(C)=O)cc1 was read as cardiac RTF act 16, IDE cell inh -4, IDE act -22, Cardiac RTF inh -16, C-LANA FP -4 and Keap1-Nrf2 PPI -13.
Cc1[nH]nc2c1C(c1ccsc1C)C(C#N)=C(N)O2 (stereo not drawn) was read as cardiac RTF act 2, IDE cell inh 3, IDE act 11, Cardiac RTF inh -4, C-LANA FP -1 and Keap1-Nrf2 PPI 4.
For Cc1cc(-c2nn(-c3ccccc3F)cc2CN2CCN(c3ccncc3)CC2)c(C)s1 the results were cardiac RTF act 14, IDE cell inh 5, IDE act 8, Cardiac RTF inh -10, C-LANA FP 0 and Keap1-Nrf2 PPI -2.
`CCc1ccc(N2CC(C(=O)OCC(=O)N(CC)c3c(N)n(Cc4ccccc4)c(=O)[nH]c3=O)CC2=O)cc1` (stereo not drawn) gave cardiac RTF act 13, IDE act -4, Cardiac RTF inh -18 and Keap1-Nrf2 PPI 188*.
`O=C1Nc2ccccc2/C1=C/c1cccnc1` gave cardiac RTF act 7, IDE cell inh 0, IDE act 3, Cardiac RTF inh -3, C-LANA FP 4 and Keap1-Nrf2 PPI -11.
`CC(=O)c1c2c3c(cccc3n(C)c1=O)C(=O)c1ccccc1-2` gave IDE cell inh 12.
For Cc1cc(C)n(C(C)CNS(=O)(=O)c2ccc(Cl)cc2)n1 (stereo not drawn) the results were cardiac RTF act 1, IDE cell inh 2, IDE act 6, Cardiac RTF inh -7, C-LANA FP 0 and Keap1-Nrf2 PPI 4.
Screening O=C(CCN1C(=O)/C(=C\c2ccco2)SC1=S)Nc1ccc(C(=O)O)c(O)c1 returned cardiac RTF act -8, IDE cell inh 1, IDE act 3, Cardiac RTF inh 6, C-LANA FP 83* and Keap1-Nrf2 PPI -2.
Screening O=C(NCc1ccc(F)cc1)C1CC(=O)N(C2CCCC2)C1 (stereo not drawn) returned cardiac RTF act -3, IDE cell inh 0, IDE act 0, Cardiac RTF inh 4, C-LANA FP -2 and Keap1-Nrf2 PPI 2.
O=C1S/C(=C\c2ccc(N3CCOCC3)o2)C(=O)N1c1ccccc1 was read as cardiac RTF act 45*, IDE cell inh -5, IDE act -21, Cardiac RTF inh -18, C-LANA FP -9 and Keap1-Nrf2 PPI -42.
O=C(O)c1ccccc1NS(=O)(=O)c1ccc(NN=Cc2ccc(F)cc2)c([N+](=O)[O-])c1 was read as cardiac RTF act 2, IDE cell inh -2, IDE act 5, Cardiac RTF inh -2, C-LANA FP 1 and Keap1-Nrf2 PPI 3.
Screening CCC[N+](CC#CCO)(CC#Cc1ccccc1)CCC returned cardiac RTF act 6, IDE cell inh -2, IDE act -3, Cardiac RTF inh -11, C-LANA FP -3 and Keap1-Nrf2 PPI -2.
